Source: PubChem BioAssay (Tox21)
Activity calls are given as the source filed them. The call rests on the fitted dose curve.

Molecular target: Acetylcholinesterase (Homo sapiens) (UniProt P22303)
Assay: Acetylcholinesterase (AChE) small molecule antagonists: enzyme-based qHTS assay with human liver microsomes (AID 1347399); further: nearly all actives have a fitted effect of over 60% in size
Details: Potency: qHTS inhibition; outcome: qHTS inhibition; series mostly up to 115 µM; activity change, negative = inhibition: at the top concentration
Outline: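 Recombinant human AChE (50 mU/mL in the enzyme mix) and human liver microsomes (0.25 mg/mL final) were preincubated with compound and NADPH (0.25 mg/mL final) for 30 min at 37 C. Acetylthiocholine/DTNB was then added; thiocholine was read colorimetrically after 10 min at room temperature.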
On the % scale 0 is the no-effect control and ±100 the full control effect.

Sequence of Acetylcholinesterase (Homo sapiens) (P22303 whole entry, looked up): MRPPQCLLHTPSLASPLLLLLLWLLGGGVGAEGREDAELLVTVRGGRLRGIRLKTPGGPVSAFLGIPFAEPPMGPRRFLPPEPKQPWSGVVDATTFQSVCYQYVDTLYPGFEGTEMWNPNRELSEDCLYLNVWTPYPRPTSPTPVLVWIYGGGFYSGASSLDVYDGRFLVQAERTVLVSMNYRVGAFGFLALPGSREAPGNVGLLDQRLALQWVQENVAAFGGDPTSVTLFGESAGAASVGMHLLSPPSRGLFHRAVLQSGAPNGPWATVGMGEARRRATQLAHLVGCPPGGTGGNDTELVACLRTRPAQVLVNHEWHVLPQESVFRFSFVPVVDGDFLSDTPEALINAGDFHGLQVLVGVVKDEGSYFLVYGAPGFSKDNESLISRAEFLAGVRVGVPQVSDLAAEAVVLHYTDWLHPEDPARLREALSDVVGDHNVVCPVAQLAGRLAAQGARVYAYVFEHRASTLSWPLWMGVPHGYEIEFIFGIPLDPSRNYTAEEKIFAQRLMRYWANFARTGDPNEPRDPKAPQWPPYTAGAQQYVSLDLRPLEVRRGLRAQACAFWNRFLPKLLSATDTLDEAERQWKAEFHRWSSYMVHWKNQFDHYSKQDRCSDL

| SMILES | Potency | activity change, negative = inhibition |
| --- | --- | --- |
| C[Si](O[Si](C)(C)C)O[Si](C)(C)C | inactive |  |
| O=C(Nc1cccc(C(F)(F)F)c1)c1cc(Br)cc(Br)c1O |  | 0.94% (inactive) |
| OC(CCl)CCl | inactive |  |
| C=CC(=O)CC |  | -3.56% (inactive) |
| CCN(CC)c1ccc(C=O)c(O)c1 |  | -9.88% (inactive) |
| CCC(C(=O)NC(=O)NC(C)=O)c1ccccc1 (stereo not given) |  | 0.362% [at 53 µM] (inactive) |
| CCCc1cc(=O)[nH]c(=S)[nH]1 | inactive |  |
| c1ccc2[nH]c(-c3cscn3)nc2c1 | inactive |  |
| O=C1c2ccccc2C(=O)c2c(O)ccc(O)c21 |  | -1.53% (inactive) |
| O=S(=O)(O)c1cc(Cl)c(Cl)cc1Cl |  | 0.142% (inactive) |
| N[C@@H](Cc1cc(I)c(Oc2cc(I)c(O)c(I)c2)c(I)c1)C(=O)O | inactive |  |
| CNC(=O)c1ccccc1 |  | -0.511% (inactive) |
| C[C@@H]1[C@H](O)[C@@H](C)/C=C/C=C\C=C\C=C\C=C\C=C\C=C\[C@H](O[C@@H]2O[C@H](C)[C@@H](O)[C@H](N)[C@@H]2O)C[C@@H]2O[C@](O)(C[C@@H](O)C[C@@H](O)[C@H](O)CC[C@@H](O)C[C@@H](O)CC(=O)O[C@H]1C)C[C@H](O)[C@H]2C(=O)O (stereo in doubt) |  | 1.29% (inactive) |
| OCCc1ccccn1 |  | -1.39% (inactive) |
| CCCCCCCCCCCSCC(=O)O |  | -1.79% (inactive) |
| COc1cc(NC(=O)CC(C)=O)c(OC)cc1Cl | inactive |  |
| CCCCCCCCC/C=C/CC1CC(=O)OC1=O (stereo not given) | inactive |  |
| CC(=O)Oc1ccc(C)cc1 | inactive |  |
| C=CCOc1cc(Cl)ccc1C(=O)NCCN(CC)CC |  | 1.51% [at 53 µM] (inactive) |
| CC(=O)OCc1ccco1 | inactive |  |

| SMILES | Potency | activity change, negative = inhibition |
| --- | --- | --- |
| O=C(Oc1ccccc1)c1ccccc1O | inactive |  |
| CCCC(C)CO (stereo not given) |  | -1.66% (inactive) |
| O=C(NCN1CCOCC1)c1cnccn1 |  | -0.496% [at 53 µM] (inactive) |
| COCCC(=O)OC |  | -1.3% (inactive) |
| O=c1c(O)c(-c2ccc(O)c(O)c2)oc2cc(O)cc(O)c12 | inactive |  |
| Cc1nc2ccccc2c(=O)o1 |  | -0.318% (inactive) |
| O=C(/C=C/c1ccc([N+](=O)[O-])cc1)c1ccccc1 |  | 4.2% (inactive) |
| CC1=CCC(O)(C(C)C)CC1 (stereo not given) |  | 0.608% (inactive) |
| C[Si](C)O[Si](C)C |  | -0.972% (inactive) |
| C1CSCCS1 |  | -1.5% (inactive) |
| CC(=O)NCc1c(I)c(NC(C)=O)c(I)c(C(=O)O)c1I |  | 0.866% [at 53 µM] (inactive) |
| CN(C)C(=O)NC1(c2ccccc2)CCN(CCC[C@]2(c3ccc(Cl)c(Cl)c3)CCCN(C(=O)c3ccccc3)C2)CC1 |  | 4.25% [at 23.6 µM] (inactive) |
| CC(C)(C)C(=O)OCOC(=O)[C@@H]1N2C(=O)[C@@H](NC(=O)[C@H](N)c3ccccc3)[C@H]2SC1(C)C |  | 0.0835% [at 53 µM] (inactive) |
| C(=C/c1ccccc1)/c1ccccc1 |  | 1.87% (inactive) |
| CC(C)c1cccc(C(C)C)c1N |  | -0.611% (inactive) |
| CC(C)CC(=O)OCc1ccccc1 |  | -0.298% (inactive) |
| CNC(=O)N(c1ccccc1)c1ccccc1 |  | 0% (inactive) |
| O=C(O)c1ccc([N+](=O)[O-])cc1 | inactive |  |
| c1ccc2c(c1)[nH]c1ccccc12 | inactive |  |
| CCCC/C=C\CCCCCCCCCC=O |  | 0.698% (inactive) |
